Among the data in PubChem BioAssay AID1875 (Broad Institute, 2009) are activity score values, retold here.

Hit rate of the full screen: of about 300,000 compounds, about 65 (0.02%) were called active.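 Rule for the calls: active = lowest replicate activity score at least 50, where 100 means six control SD above control mean; inconclusive = lowest score under 50 but half or more replicates reach 50; inactive = the rest.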 Only a selection was taken, and actives are over-represented in it overall.

This assay in a line: perturbers of mRNA poly(A) processing – luminescence, S. cerevisiae, primary screen (AID 1875).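 Note: yeast exposed to compound for 9 h at 30 °C; higher score means more reporter readthrough which indicates perturbed polyadenylation.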 To be noted: S. cerevisiae SKY197-pL101 polyadenylation reporter, beta-gal luminescence; at 12 µM; stronger effect = higher value; efflux-impaired pdr1/pdr3 knockout yeast; score 100 = 6 SD above DMSO.
Consider `Cc1ccc(CNC(=O)C2CCN(S(=O)(=O)c3ccc4nc5c(c(C(=O)O)c4c3)CC(C)CC5)CC2)cc1` (configuration not stated), for which the activity score is -6.73% (inactive). For the compound `CC(C)c1ccc(NC(=O)[C@@H](NC(=O)N2CC(=O)Nc3ccccc32)C(C)C)cc1`, the activity score was 8.86% (inactive).

For the compound `O=C(CCc1nnc(Cc2ccc3c(c2)OCO3)o1)NCCc1ccccc1Cl`, the activity score is 6.46% (inactive). `O=C(COC(=O)Cc1ccccc1F)NNC(=O)c1ccc(Cl)cc1`: the activity score was 0.16% (inactive). Take `CCc1c(C)nc2c(OC)cccc2c1Cl`: the activity score was -37.6% (inactive). With `Cc1nnc(SC(C)C(=O)Nc2ccc(S(=O)(=O)NC3CCCCC3)cc2)s1` (configuration not stated) the figure was -4.69% (inactive); with `COc1cc(NC(=O)c2ccc(CNc3c(N4CCCC4)c(=O)c3=O)cc2)cc(OC)c1OC`, 19.5% (inactive).

On to `O=C(NCCCn1ccnc1)/C(=C\c1ccccc1F)NC(=O)c1ccccc1`, for which the activity score is 11.1% (inactive). As for `COc1cc(OC)c(-n2cc(-c3ccc(Cl)cc3)[nH]c2=O)cc1Cl`, the activity score was -4.07% (inactive). Consider `O=C(NCCS(=O)(=O)N1CCN(c2ccccc2F)CC1)c1ccc(Br)o1`, for which the activity score is 1.43% (inactive). With `COc1ccc(C2Nc3ccccc3C(=O)N2c2ccc(Cl)cc2)cc1Cn1cc([N+](=O)[O-])cn1` (configuration not stated) the figure was -9.63% (inactive); with `O=C1CSc2ccc(S(=O)(=O)NCc3ccccc3)cc2N1`, 3.02% (inactive). Consider `CCOC(=O)CNC(=O)CSc1ccc2nnc(-c3cccnc3)n2n1`, for which the activity score was 7.59% (inactive). On to `Cc1ccc(NN=Nc2nc3c([nH]2)c(=O)n(C)c(=O)n3C)cc1`, for which the activity score was 15.9% (inactive). In the case of `O=C(c1ccncc1)N1CCN(S(=O)(=O)c2cc(C(F)(F)F)cc(C(F)(F)F)c2)CC1` it was 9.96% (inactive); in that of `O=C(CN1CCOCC1)Nc1c2c(nc3c1CCC3)CCC2`, 1.76% (inactive). With `Clc1ccc(-c2nnc(-c3ccccc3)nc2N2CCSCC2)cc1` the figure was -11% (inactive); with `COc1ccc(/C=C2\SC(=S)N(CCC(=O)Nc3ccccn3)C2=O)cc1OC`, 14.3% (inactive). For `CC(=O)N1CCN(c2ccc(NCc3ccc(C(C)C)cc3)cc2)CC1`, the activity score was 11.3% (inactive). Take `COc1ccc(C2/C=C\CN(S(=O)(=O)c3cccs3)CC(=O)N2Cc2ccc(F)cc2)cc1` (configuration not stated): the activity score was 1.94% (inactive).

`Cc1ccc(-n2nc(N)c3c(=O)oc(N(C)C)nc32)cc1`: the activity score is -13.9% (inactive). For `CCOc1ccc(S(=O)(=O)NCc2ccc3c(c2)OCO3)cc1C`, the activity score is 12.5% (inactive). As for `Cc1c(Br)cc(C(=O)N2CCCCCC2)c(C)c1C`, the activity score was -12.8% (inactive). With `COc1cccc(CNS(=O)(=O)c2cc3c(cc2C)n(C)c(=O)c(=O)n3C)c1` the figure was -4.51% (inactive); with `CCN1C(=O)N[C@@H](CCc2ccccc2)C(C(=O)OC)=C1C`, -17.2% (inactive); with `Cc1ccc(OCC(=O)NCCCNC(=O)c2cccnc2)cc1C`, 0.135% (inactive). Regarding `Cc1c(NS(=O)(=O)c2ccc(NC3CCCC3)c([N+](=O)[O-])c2)c(=O)n(-c2ccccc2)n1C`, the activity score was 0.246% (inactive).

As to `CC1(C)C(C=C(Cl)Cl)C1C(=O)N(Cc1ccc(Cl)cc1)C1CCS(=O)(=O)C1` (configuration not stated), the activity score is -12.2% (inactive). In the case of `COc1cccc(-n2c(=S)sc3c(=O)n(-c4ccccc4C)c(SCC(=O)O)nc32)c1`, the activity score was 27.3% (inactive). For the compound `CC(C)(C)C(=O)NC1CC2CCCC(C1)N2C(=O)Nc1ccccc1F` (configuration not stated), the activity score was 0.739% (inactive).

Consider `COc1ccc(S(=O)(=O)c2c[nH]c(=S)[nH]c2=O)cc1Cl`, for which the activity score is 11.8% (inactive).

`COc1ccc(OC)c(NC(=O)CSc2nc(-c3ccccc3)cc(=O)[nH]2)c1`: the activity score was -4.65% (inactive). With `Cc1cc(C)c(OCC(=O)N(Cc2cccs2)C2CCS(=O)(=O)C2)c(C)c1` (configuration not stated) the figure was 21.1% (inactive); with `CN(C(=O)C1CCN(c2ncnc3c2nc2n3CCCCC2)CC1)C1CCCCC1`, 5.63% (inactive); with `Cn1c(N)c(C(=O)COC(=O)/C=C/c2ccc(OC(F)F)cc2)c(=O)n(C)c1=O`, 0.664% (inactive).

For `CCOc1ccccc1OCCCNCc1ccccc1`, the activity score was 14.2% (inactive). In the case of `Brc1ccccc1/C=N/Nc1nc2ccccc2o1` it was -16.6% (inactive); in that of `COCCNC(=S)N1CCN(C)CC1`, -14.8% (inactive); in that of `COc1ccccc1OCc1ccc(C(=O)NC(C)c2ccccc2)o1` (configuration not stated), 9.72% (inactive). Consider `Cc1ccc(Cl)cc1N1CCN(C(=O)c2cccc3c(=O)c(C)c(-c4ccccc4)oc23)CC1`, for which the activity score is 5.32% (inactive). In the case of `COc1ccc2c(c1)N(C)/C(=C1/SC(=S)N(NC(C)=O)C1=O)S2`, the activity score is -0.22% (inactive). On to `Cc1ccccc1N1C(=O)C(Oc2ccc(Cl)cc2)C1CNCC1CCCO1` (configuration not stated), for which the activity score was -13.7% (inactive).

As to `COc1cc(NC(=O)c2cncc(-c3ccc(C#N)cc3)c2)cc(C(=O)Nc2cccc(C(F)(F)F)c2)c1`, the activity score was -7.7% (inactive). With `COc1ccc(C(=O)C2CCCN(C(=O)c3cc4nc(C)cc(C)n4n3)C2)cc1F` (configuration not stated), the activity score is 4.72% (inactive). With `COc1cc(C(=O)NCCOC(=O)c2cccc(N(C)C)c2)cc(OC)c1OC`, the activity score was 1.84% (inactive). With `CCCCn1c(N)c(N(CCOC)C(=O)CSCC(=O)Nc2cccc(C)c2)c(=O)[nH]c1=O` the figure was 10.8% (inactive). Take `CCOc1ccc(C2c3[nH]c4ccccc4c3CCN2Cc2cccn2-c2ncccn2)cc1` (configuration not stated): the activity score was 0.986% (inactive). For `COC(=O)C(=Nc1ccccc1)/C(C(=O)C(=O)N(C)c1ccccc1)=C(\O)c1ccc(Cl)cc1`, the activity score is 3.12% (inactive). With `Cc1ccc(NC(=O)CSCC(=O)Nc2sccc2C#N)cc1`, the activity score was 11.2% (inactive). Turning to `Cc1ccn2c(=O)nc(SCC(=O)NCc3ccc4c(c3)OCO4)nc2c1`, the activity score is 17.3% (inactive). As for `O=C(Nc1ccccc1N1CCOCC1)c1ccc(OCc2cscn2)cc1`, the activity score is 3% (inactive). As to `CCCC[C@@H]1CN=C(N)N1CCCC`, the activity score was 6.9% (inactive). Regarding `CC(OC(=O)CNC(=O)c1ccco1)C(=O)Nc1ccc(Cl)cn1` (configuration not stated), the activity score was -11.7% (inactive). In the case of `Cc1c(S(=O)(=O)N2CC(C)CC(C)C2)c(=O)n(C)c(=O)n1C` (configuration not stated) it was 11.6% (inactive); in that of `COCc1[nH][nH]c(=O)c1C=Nc1ccc(F)cc1F`, -2.51% (inactive). As for `O=C1OCC2=C1C(c1ccccc1)CC(=O)N2c1cccc(F)c1` (configuration not stated), the activity score was 19.6% (inactive). In the case of `O=C(COc1coc(CN2CCN(c3ccccc3)CC2)cc1=O)N1CCc2ccccc21`, the activity score is -4.04% (inactive).
